# Results from ChEMBL document CHEMBL4513216, “Probing the Open Global Health Chemical Diversity Library for Multistage-Active Starting Points for Next-Generation Antimalarials” (ACS Infect Dis, 2020).
# Out of some 69,000 compounds screened, about 8,600 (12%) showed an effect of 50% or more. The entries come from a sample that favours strong results as a whole.
# System: Plasmodium berghei
# Test: Screen against P. berghei liver stage (PbLuc), transformed with Luciferase, at 10uM
# Format: functional, HepG2
# Conditions: tested at 10 uM
row,SMILES,INHIBITION [%]
1,CSCc1cc(F)ccc1CNC(=O)N1CCCC1,-110
2,CO[C@@H]1CO[C@@]2(CCN(C(=O)COc3ccccc3C)C2)C1,71
3,CCN1C(=O)C2(CCOCC2)c2cc(NC(=O)c3csnn3)ccc21,-35.2
4,CCc1cc(N2CCC(NCCSc3nnnn3C)CC2)nc(C)n1,61.8
5,Cc1cc(C(=O)N2CCc3nnc(N)cc3C2)c(C)n1-c1cccnc1,11.8
6,COc1ccc2c(c1)CCN(CCC(=O)NC1CCCCC1)CC2,6.8
7,CC(C)CCN1CC2(CCCN(C(=O)CNC(=O)N(C)C)C2)CCC1=O (stereo not given),19.4
8,Cn1cc(CN2CCC3(C2)CN(Cc2ccsc2)C3)cn1,-3.19
9,CCOc1ccnc(N2CCN(C(=O)c3ccc(OC)cc3)CC2)n1,31.9
10,Cc1nc(C2CCCN(c3ncc(Br)cn3)C2)no1 (stereo not given),19.8
11,CCN1CCN(C(=O)c2nc(C)n(-c3ccccc3Cl)n2)CC1,50.4
12,CN1CCC(c2cccc(-c3ccc(C(=O)O)cc3)n2)CC1,15.5
13,c1ccc(Cc2noc(-c3ccc(NCC4CCCOC4)nc3)n2)cc1 (stereo not given),18.8
14,Cc1nc(-c2noc3ccc(C(=O)NCCN(C)C)cc23)co1,8.31
15,CC(=O)N1CCN(C(=O)NCc2ccc(Cl)s2)CC1,42
16,CC(C)NC(=O)N1CCN(CC2CC2)CC2(CNC(=O)C2)C1 (stereo not given),69.6
17,c1ccc2c(c1)CC(N1CCCC(NCc3ccc4nonc4c3)C1)C2 (stereo not given),50.1
18,O=S(=O)(c1cn[nH]c1)N1CCCC(O)(CN2CCOCC2)CC1 (stereo not given),13.125
19,N#Cc1ccc(CNc2cnn(CCN3CCOCC3)c2)cc1,24
20,c1cncc(C2COC3(CCN(Cc4nccs4)CC3)C2)c1 (stereo not given),36.2
21,COc1ccc(-n2cnnc2CC2CCNCC2)cc1,65.7
22,Cc1cc(S(=O)(=O)Nc2onc(C)c2C)sc1C,87.5
23,COc1ccc(CN2CC[C@@H](O)[C@@H]2Cc2ccccc2)cc1,-23.7
24,CC1CCN(c2cncc(CCC3CCCN3)n2)CC1 (stereo not given),35.8
25,Cc1nnc(C(C)NCC2(c3ccc(Cl)cc3)CCCC2)o1 (stereo not given),18.2
26,COc1ncccc1C(=O)N1CCCC(n2ccnc2)C1 (stereo not given),-5
27,CCNc1cc2c(nn1)CCN(C(=O)c1cc3nc(C)ccc3o1)C2,35.3
28,O=C(CN1CCC(c2cc(=O)n3c(n2)CCCCC3)C1)N1CCCCC1 (stereo not given),1.5

row,SMILES,INHIBITION [%]
1,CCn1nc(C)c(NC(=O)CN(C)C(C)c2nccs2)c1C (stereo not given),-23.4
2,CCN(Cc1ccc2c(c1)OCCO2)C(=O)c1ccc(C)[nH]c1=O,-4.43
3,O[C@@H]1CC(CNCc2cccc(Cl)c2)(COc2cnccn2)C[C@@H]1O (stereo not given in full),-4.26
4,COc1ccc(-c2cnc(NC(C)=O)[nH]2)cc1,56
5,CCN(CC1CCOC1)C(=O)Nc1ccc(OCC(F)(F)F)nc1 (stereo not given),-1.885
6,CCc1nc(C2CCCN2Cc2noc(Cc3ccccc3)n2)no1 (stereo not given),72.8
7,Cc1noc(OCCOc2ccc(C#N)cc2)n1,18.6
8,CC(C)CN1C[C@@H]2C(=O)N(C)C3(CCN(C(=O)C(C)C)CC3)[C@@H]2C1,-40.5
9,COc1ccc(CN2CCCn3cnc(COC(C)C)c3C2)cc1,56.7
10,CN(CCC#N)C(=O)Cn1cnc2c(Br)cccc2c1=O,11.9
11,Cc1ccc(-c2nc(CN3CCOC(CN(C)C)C3)co2)cc1 (stereo not given),58.5
12,CCS(=O)(=O)NCCNC(C)(C)c1nc(C)cs1,-7.72
13,Cc1nc(CN)cc(N2CCC(O)(c3ccc(Cl)cc3)CC2)n1,3.82
14,CN(C)C(=O)CNC(=O)c1nc(C2CC2)n(-c2ccccc2Cl)n1,-20.8
15,c1cc(-c2noc(CN3CCn4c(nnc4C4CC4)C3)n2)cs1,-14.65
16,CC1(C)C[C@H](CCNC(=O)c2ccncc2)c2ccccc2O1,27.8
17,Cc1sc(N)nc1-c1ccc(Cl)cc1,-7.77
18,CCCOC(=O)N1CCC(c2nnc(Cn3cccn3)n2C2CC2)CC1,-35.9
19,Cn1cc(CN(CC2(O)CCNC2)C2CCCCC2)cn1 (stereo not given),38.5
20,CNC(=O)[C@H]1C[C@H]2CN(C(=O)NC(C)C)C[C@@H]1O2,57.5
21,CN(C)CC(=O)N1CCN(c2cc(N3CCCC3CO)ncn2)CC1 (stereo not given),-5.1
22,CCn1nc(C)c2c1cnn2CC(=O)NC(C)c1cccc(OC)c1 (stereo not given),49.9
23,CCc1cccc(C)c1NC(=O)c1ccccc1N(C)S(C)(=O)=O,25.8
24,Cn1nnc2c1C(COCc1ccccn1)CN(Cc1ccoc1)C2 (stereo not given),49.2
25,COCCn1ccnc1C1CCCN(c2ncnc3c(C)csc23)C1 (stereo not given),-0.529
26,COc1ccc(CN2C[C@H]3CN(c4ccsc4)C(=O)[C@H]3C2)cc1,50
27,C=C(C)COc1ccccc1CNCCc1c[nH]cn1,21.7
